PubChem BioAssay (EPA / NIEHS)
Records with an inconclusive call do not appear. Calls of active or inactive are those of the source. How the source made its calls, unless noted: active means hit-call score of the fitted dose curve at least 0.9, where 1 is the maximum; inactive means score below 0.9.

Columns and labels:
[1] = UKN2_HCS_IMR90_cell_viability: Viability Assessment in the University of Konstanz (UKN) Leist Lab Neural Crest Cell Migration Assay in human induced IMR90 Pluripotent Stem Cells (UKN2) (AID 2284233);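 further: cells exposed to compound for 24 h after a 24 h migration phase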
How it was run: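 Viability read as calcein-AM fluorescence by high-content imaging, Hoechst co-stain, 30 min. Human iPSC (IMR90) neural crest cells had migrated 24 h into stopper-defined gaps before 24 h chemical exposure. Fitted bidirectionally relative to DMSO.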

[2] = CCTE_Mundy_HCI_Cortical_NOG_NeuronCount: CCTE's Neurite Outgrowth Assay in rat cortical cells for Neuron Count, Mundy Lab (AID 2284236; active means hit-call score of the fitted dose curve at least 0.9, where 1 is the maximum;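 further: neurons counted by imaging betaIII-tubulin and Hoechst stained cortical cells; cells exposed to compound for about 48 hours before fixation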)
How it was run: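 Read-out: neuron number by high-content imaging of betaIII-tubulin (Alexa Fluor-488) and Hoechst-labelled rat primary cortical cells.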

[3] = CCTE_Mundy_HCI_Cortical_NOG_BPCount: CCTE's Neurite Outgrowth Assay in rat cortical cells for Branch Point Count, Mundy Lab (AID 2284237);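 on AC50: branch points counted about two days after chemical exposure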
How it was run: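 Measured 50.33 h after dosing, this morphology endpoint uses rat primary cortical cultures labelled for betaIII-tubulin. Branch points are quantified by high-content imaging, with DMSO as negative control and baseline.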

[4] = CCTE_Mundy_HCI_hNP1_Casp3_7: CCTE's Caspase-Glo 3/7 Assay in human neuroprogenitor cells for Apoptosis, Mundy Lab (AID 2284240)
How it was run: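 Luminescent caspase-3/7 readout, 26.5 h post-dose, in human neural progenitor cells from WA09 embryonic stem cells. Cells grew 40–44 h at 37 °C, 5% CO2 before chemical addition. Activity analysed as signal increase over DMSO baseline.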

[5] = read-out: Interleukin 17A (IL17A), IL17A (gene 3605); assay: BSK_BT_xIL17A: BioMAP Diversity Plus: BT Assay for Interleukin 17A (IL17A) Biomarker Activity (AID 2284229); conditions: primary human B cells with PBMC
How it was run: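 Chemicals were added to a human B cell and PBMC co-culture. After 24 h, secreted IL-17A was measured with Luminex xMAP. Curves were fitted in the positive direction, with DMSO wells as baseline.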

[6] = read-out: Vascular cell adhesion molecule 1 (VCAM1), VCAM1 (gene 7412); assay: BSK_MyoF_VCAM1: BioMAP Diversity Plus: MyoF Assay for Vascular cell adhesion molecule 1 (VCAM1) Biomarker Activity (AID 2284231); conditions: primary human lung fibroblasts
How it was run: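 Steps: fibroblasts from human lung exposed to compound; biomarker quantified by ELISA at 24 h; values analysed for upward change over the DMSO baseline.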

[7] = read-out: Collagen I, COL1A1 (gene 1277); assay: BSK_MyoF_CollagenI: BioMAP Diversity Plus: MyoF Assay for Collagen I Biomarker Activity (AID 2284238); conditions: primary human lung fibroblasts
How it was run: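 Multiplexed primary human lung fibroblast system; Collagen I measured by ELISA at 24 h post-dose. Increases are referenced to DMSO.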

[8] = read-out: Collagen III, COL3A1 (gene 1281); assay: BSK_MyoF_CollagenIII: BioMAP Diversity Plus: MyoF Assay for Collagen III Biomarker Activity (AID 2284239); conditions: primary human lung fibroblasts
How it was run: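 Compounds are added to primary human lung fibroblasts and left for 24 hours. Collagen III is then quantified by ELISA. Analysis takes DMSO as baseline and fits increases in signal.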

[9] = TAMU_PeakParms_SingleDonor1434_QT: Texas A&M University (TAMU) 1.5-hr Human Induced Pluripotent Stem Cell (iPSC)-derived Cardiomyocytes Calcium (Ca+2) Flux Assay for Cardiotoxicity: QT (decay-rise ratio) (AID 2284235; active means hit-call score of the fitted dose curve at least 0.9, where 1 is the maximum)
How it was run: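 Decay/rise ratio of calcium-flux fluorescence scored after 90 min exposure (37C) of donor 1434 iPSC cardiomyocytes to 0.2–100 uM (0.5% DMSO). Beat-cessation and severe-notch points removed; POD is EC05, a 5% rise over DMSO.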

Measured: AC50

CO/N=C(/C(=O)OC)c1ccccc1COc1ccccc1C
active: [1] 9.92 µM | [2] 13.4 µM | [3] 14.2 µM | [4] 33.2 µM

c1ccc2c(c1)sc1ccccc12
inactive: [5] | [6] | [7] | [8]

CCC1(c2ccccc2)C(=O)N=C(O)NC1=O (stereo not drawn)
inactive: [3] | [4]

O=C(O)C(F)(F)C(F)(F)C(=O)O
inactive: [5] | [6] | [7] | [8]

O=P(OCC(Br)CBr)(OCC(Br)CBr)OCC(Br)CBr (stereo not drawn)
inactive: [7] | [8]
active: [5] 17.4 µM | [6] 17.4 µM

CCOP(=S)(OCC)SCSCC
inactive: [1] | [2] | [3] | [4]

NC(=O)C(F)(F)C(F)(F)F
inactive: [5] | [6] | [7] | [8]

O=S1(=O)OCC2C(CO1)C1(Cl)C(Cl)=C(Cl)C2(Cl)C1(Cl)Cl (stereo not drawn)
inactive: [6] | [7] | [8]
active: [5] 16.1 µM

COP(=O)(O)OC
inactive: [5] | [6] | [7] | [8]

O=P(Oc1ccccc1)(Oc1ccccc1)Oc1ccccc1
inactive: [9]

CC(O)C(F)(F)C(F)(F)F (stereo not drawn)
inactive: [5] | [6] | [7] | [8]

O=C(O)C(F)(F)OC(F)(F)C(F)(F)OC(F)(F)F
inactive: [5] | [6] | [7] | [8] | [4]

N#Cc1c(-c2ccc(Cl)cc2)[nH]c(C(F)(F)F)c1Br
active: [5] 1.14 µM | [6] 0.71 µM | [7] 0.899 µM | [8] 0.63 µM

FC(F)(F)C(F)(C(F)(F)F)C(F)(F)C(F)(F)CC1CO1 (stereo not drawn)
inactive: [5] | [6] | [7] | [8] | [4]
